{
  "source": "the supplement of paper PMC5499739",
  "note": "The full ranking holds about 16,000 sequences; the median of “Z-score” is about -0.37, and the highest 2% start at about 3.2. The sample as a whole holds a higher share of the highest values than the screen did.",
  "data": [
    {"tested_on": "RBM10 RRM1-ZnF (GST-tagged construct)", "assay": "RNAcompete 7-mer binding Z-score; higher = stronger binding preference", "summary_of_the_method": "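Each heptamer motif was given a one-sided Z-score for enrichment across the probes that contained it. GST-tagged RBM10 constructs (20 pmol) were combined with 1.5 nmol of a designed pool of 241 399 RNAs of up to 41 nt, transcribed from microarray-derived DNA templates. Binding took place in 1 ml Hepes pH 7.8 buffer containing KCl, NaCl, glycerol, DTT, BSA and glutathione Sepharose beads for 30 min at 4°C. After four 2-min washes at 4°C, bound RNA was identified by microarray hybridisation.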", "values": [
      {"sequence": "GAGGGCA", "RNAcompete 7-mer binding Z-score": 2.12},
      {"sequence": "GGGGUCA", "RNAcompete 7-mer binding Z-score": 2.86},
      {"sequence": "AUGUGGC", "RNAcompete 7-mer binding Z-score": 0.586},
      {"sequence": "CUUACAC", "RNAcompete 7-mer binding Z-score": -0.841},
      {"sequence": "UUUUAUC", "RNAcompete 7-mer binding Z-score": -0.873},
      {"sequence": "UGUGGGG", "RNAcompete 7-mer binding Z-score": 3.96},
      {"sequence": "AAUUGCC", "RNAcompete 7-mer binding Z-score": -0.626},
      {"sequence": "CCUCGGG", "RNAcompete 7-mer binding Z-score": 0.423},
      {"sequence": "GGGUGCA", "RNAcompete 7-mer binding Z-score": 2.74},
      {"sequence": "AGAGGGU", "RNAcompete 7-mer binding Z-score": 2.22},
      {"sequence": "CCAUGGU", "RNAcompete 7-mer binding Z-score": 0.254},
      {"sequence": "ACGAGGC", "RNAcompete 7-mer binding Z-score": 0.319},
      {"sequence": "GCGGGGU", "RNAcompete 7-mer binding Z-score": 3.75},
      {"sequence": "AUUUAAC", "RNAcompete 7-mer binding Z-score": -0.561},
      {"sequence": "AGAAGGG", "RNAcompete 7-mer binding Z-score": 3.86},
      {"sequence": "UGCGGGU", "RNAcompete 7-mer binding Z-score": 2.92},
      {"sequence": "AACGGGG", "RNAcompete 7-mer binding Z-score": 3.45},
      {"sequence": "GCUAACA", "RNAcompete 7-mer binding Z-score": -0.399},
      {"sequence": "GGGAUAG", "RNAcompete 7-mer binding Z-score": 4},
      {"sequence": "UGUGCCA", "RNAcompete 7-mer binding Z-score": -0.542},
      {"sequence": "CGGGAUG", "RNAcompete 7-mer binding Z-score": 2.48},
      {"sequence": "AGGGGUA", "RNAcompete 7-mer binding Z-score": 3.69},
      {"sequence": "AUCGGCC", "RNAcompete 7-mer binding Z-score": -0.62},
      {"sequence": "CCCCCAU", "RNAcompete 7-mer binding Z-score": -0.448},
      {"sequence": "GAGCGGG", "RNAcompete 7-mer binding Z-score": 3.61},
      {"sequence": "GUUGGGG", "RNAcompete 7-mer binding Z-score": 4.26},
      {"sequence": "ACCACCA", "RNAcompete 7-mer binding Z-score": -0.503},
      {"sequence": "GUGUCCA", "RNAcompete 7-mer binding Z-score": -0.457},
      {"sequence": "UGGGGGC", "RNAcompete 7-mer binding Z-score": 3.07},
      {"sequence": "AUAUUAU", "RNAcompete 7-mer binding Z-score": -0.402},
      {"sequence": "CGAAGGU", "RNAcompete 7-mer binding Z-score": 1.5},
      {"sequence": "CCCUUGC", "RNAcompete 7-mer binding Z-score": -0.694},
      {"sequence": "GUCUUUA", "RNAcompete 7-mer binding Z-score": -0.652},
      {"sequence": "CAGGGAA", "RNAcompete 7-mer binding Z-score": 2.96},
      {"sequence": "AGGAAUG", "RNAcompete 7-mer binding Z-score": 2.25},
      {"sequence": "UUUCUUA", "RNAcompete 7-mer binding Z-score": -0.727},
      {"sequence": "AUGUGGU", "RNAcompete 7-mer binding Z-score": 1.52},
      {"sequence": "UGCCUCC", "RNAcompete 7-mer binding Z-score": -0.506},
      {"sequence": "GCGGUGU", "RNAcompete 7-mer binding Z-score": 1.1},
      {"sequence": "CGAGGGU", "RNAcompete 7-mer binding Z-score": 3.7},
      {"sequence": "AGAACGG", "RNAcompete 7-mer binding Z-score": 1.53},
      {"sequence": "GGUGGUG", "RNAcompete 7-mer binding Z-score": 3.56},
      {"sequence": "AAGUGGG", "RNAcompete 7-mer binding Z-score": 3.73},
      {"sequence": "AGAGCAG", "RNAcompete 7-mer binding Z-score": 0.699},
      {"sequence": "GGGGGCG", "RNAcompete 7-mer binding Z-score": 2.47},
      {"sequence": "CUCAAAU", "RNAcompete 7-mer binding Z-score": -0.698},
      {"sequence": "UGGGUCG", "RNAcompete 7-mer binding Z-score": 2.09},
      {"sequence": "AGGUAGC", "RNAcompete 7-mer binding Z-score": 0.803},
      {"sequence": "GGAGGUU", "RNAcompete 7-mer binding Z-score": 2.51},
      {"sequence": "CGGUUAG", "RNAcompete 7-mer binding Z-score": 0.881},
      {"sequence": "GUGGGGU", "RNAcompete 7-mer binding Z-score": 4.71},
      {"sequence": "CGGGGUG", "RNAcompete 7-mer binding Z-score": 3.76},
      {"sequence": "GCAUUCU", "RNAcompete 7-mer binding Z-score": -0.785},
      {"sequence": "CAGGGUC", "RNAcompete 7-mer binding Z-score": 1.09},
      {"sequence": "GGAUGUU", "RNAcompete 7-mer binding Z-score": 0.959},
      {"sequence": "GAUGGAG", "RNAcompete 7-mer binding Z-score": 3.52},
      {"sequence": "UUGAACG", "RNAcompete 7-mer binding Z-score": -0.139},
      {"sequence": "ACUACUA", "RNAcompete 7-mer binding Z-score": -0.402},
      {"sequence": "UGAGCGG", "RNAcompete 7-mer binding Z-score": 2.38},
      {"sequence": "GUGGAAA", "RNAcompete 7-mer binding Z-score": 2.63},
      {"sequence": "GGUAGGG", "RNAcompete 7-mer binding Z-score": 4.7},
      {"sequence": "AUCUUAU", "RNAcompete 7-mer binding Z-score": -0.863},
      {"sequence": "AAGGGGC", "RNAcompete 7-mer binding Z-score": 3.13},
      {"sequence": "UGGUUAG", "RNAcompete 7-mer binding Z-score": 2.24},
      {"sequence": "AGGAGGA", "RNAcompete 7-mer binding Z-score": 2.25},
      {"sequence": "CGAAGGG", "RNAcompete 7-mer binding Z-score": 2.43},
      {"sequence": "CCGUUCC", "RNAcompete 7-mer binding Z-score": -0.967},
      {"sequence": "UGGGGAU", "RNAcompete 7-mer binding Z-score": 3.57},
      {"sequence": "GGUAGAG", "RNAcompete 7-mer binding Z-score": 3.37},
      {"sequence": "GAUGGUC", "RNAcompete 7-mer binding Z-score": 0.563},
      {"sequence": "GAAGGAA", "RNAcompete 7-mer binding Z-score": 4.56},
      {"sequence": "AUUCCUA", "RNAcompete 7-mer binding Z-score": -0.756},
      {"sequence": "CGGUUGA", "RNAcompete 7-mer binding Z-score": 1.01},
      {"sequence": "AGGGCGG", "RNAcompete 7-mer binding Z-score": 2.1},
      {"sequence": "UUUGGGU", "RNAcompete 7-mer binding Z-score": 2.47},
      {"sequence": "CCUUAUA", "RNAcompete 7-mer binding Z-score": -0.87},
      {"sequence": "AAGGGGU", "RNAcompete 7-mer binding Z-score": 4.48},
      {"sequence": "UAAAGGG", "RNAcompete 7-mer binding Z-score": 2.85},
      {"sequence": "GGGGGUU", "RNAcompete 7-mer binding Z-score": 3.67},
      {"sequence": "UUUGCGU", "RNAcompete 7-mer binding Z-score": -0.642},
      {"sequence": "UCGAGCG", "RNAcompete 7-mer binding Z-score": 0.0723},
      {"sequence": "GGGGUUU", "RNAcompete 7-mer binding Z-score": 3.16},
      {"sequence": "UCUAUAC", "RNAcompete 7-mer binding Z-score": -0.821},
      {"sequence": "GGCCUAU", "RNAcompete 7-mer binding Z-score": -0.565},
      {"sequence": "GACUGGG", "RNAcompete 7-mer binding Z-score": 2.42},
      {"sequence": "CACGGGU", "RNAcompete 7-mer binding Z-score": 1.99},
      {"sequence": "AAGGAGA", "RNAcompete 7-mer binding Z-score": 3.37},
      {"sequence": "GUGGGAC", "RNAcompete 7-mer binding Z-score": 2.35},
      {"sequence": "CCUUACG", "RNAcompete 7-mer binding Z-score": -0.818},
      {"sequence": "AGGGAAU", "RNAcompete 7-mer binding Z-score": 3.05},
      {"sequence": "AGGGGUC", "RNAcompete 7-mer binding Z-score": 1.98},
      {"sequence": "CUUGGGG", "RNAcompete 7-mer binding Z-score": 1.44}
    ]}
  ]
}
